Assay results as given in the OligoGym collection.
Note: reference of the scale not given here.

What follows are sequences tested against STK32B (assay: pooled miR-30 sensor sort-seq; sequence = guide strand). Conditions: shRNA.
TTTCTTAGTGTCTCGCTTCTGC showed a sensor-assay potency score (higher = more potent) of 0.225.
Work on TTGCATGATCTGCAGCTCCCGG yielded a sensor-assay potency score (higher = more potent) of -1.07.
TAATGTGAACATGTCCGTGTTC showed a sensor-assay potency score (higher = more potent) of -0.137.
TTTGCCAATCGCTTCTTCTTTT showed a sensor-assay potency score (higher = more potent) of -0.852.
For TGTAATGTGAACATGTCCGTGT, the sensor-assay potency score (higher = more potent) was 1.03.
For TAGTGTCTCGCTTCTGCACGAT, the sensor-assay potency score (higher = more potent) was -0.331.
TTGTCTGGCTTGATGTCTCTGT was tested, and the sensor-assay potency score (higher = more potent) was 0.0607.
Sequence AACATGTCCGTGTTCATCCAGC has a sensor-assay potency score (higher = more potent) of -0.285.
Sequence TTCTGCTCCTTTCACTACCGTC has a sensor-assay potency score (higher = more potent) of -0.907.
TTGGATTCTAGAATCATCTCTT gave a sensor-assay potency score (higher = more potent) of 0.951.
Work on TTCACTACCGTCGCTATGTTGA yielded a sensor-assay potency score (higher = more potent) of -0.4.

The sequences below were run against STMN2 in the same assay as above. Conditions: shRNA.
TTCCATTTTCAGGATCAGCTTT was tested, and the sensor-assay potency score (higher = more potent) was -0.67.
Sequence TTGGAGAAGCTAAAGTTCGTGG has a sensor-assay potency score (higher = more potent) of -0.769.
TTTGCTTCACTTCCATATCATC showed a sensor-assay potency score (higher = more potent) of -1.64.
TTCACTTCCATATCATCGTAAG was tested, and the sensor-assay potency score (higher = more potent) was -0.831.
For TTTTCCTCCGCCATCTTGCTGA, the sensor-assay potency score (higher = more potent) was -0.369.
TAATAGCAGCTAGATTAGCCTC gave a sensor-assay potency score (higher = more potent) of -0.915.
Sequence TTGATTTGCTTCACTTCCATAT has a sensor-assay potency score (higher = more potent) of -0.805.
Work on TAAGTATAGATGTTGATGTTGC yielded a sensor-assay potency score (higher = more potent) of -0.111.
In the case of TTTCTTCTGGATCTCCTCCAGG, the sensor-assay potency score (higher = more potent) was -0.912.
In the case of ATCATCGTAAGTATAGATGTTG, the sensor-assay potency score (higher = more potent) was -0.449.
TTCTTCTTTCCTCTGCAGCCTC gave a sensor-assay potency score (higher = more potent) of -0.81.
For TTCTGAAGGACTTCTCGCTCGT, the sensor-assay potency score (higher = more potent) was 0.283.

These sequences were tested against STRA6 in the same assay as above. Conditions: shRNA.
In the case of TTTCTTTCTCCAGAACCCCTGC, the sensor-assay potency score (higher = more potent) was -0.557.
For TTCGGTACGTGTAGTAGCCGGG, the sensor-assay potency score (higher = more potent) was -0.203.
TTGGAGGTGTGGTAGCTGCTTC was tested, and the sensor-assay potency score (higher = more potent) was -0.709.
Work on TCAATCTTCAAGAAGTTTCGGT yielded a sensor-assay potency score (higher = more potent) of 0.639.
In the case of TTCCTCAGAGTAGCTGCTCTGC, the sensor-assay potency score (higher = more potent) was -1.09.
TGTAGCTGAAAGCACCAGCTTC gave a sensor-assay potency score (higher = more potent) of -0.655.
TAGATGCAGTGTCTCAAGCAGA was tested, and the sensor-assay potency score (higher = more potent) was -0.804.
For TAGGCACTGAAGCTCATCCAAC, the sensor-assay potency score (higher = more potent) was -1.34.
Work on TGAGATGTAGCACACTTCCAGA yielded a sensor-assay potency score (higher = more potent) of -1.21.
TTTCGGTACGTGTAGTAGCCGG gave a sensor-assay potency score (higher = more potent) of -0.648.
Work on AACAGTCCCAGTATCTTCCAGG yielded a sensor-assay potency score (higher = more potent) of -0.995.
In the case of TAGTACTTGTAGATCTTGGGCA, the sensor-assay potency score (higher = more potent) was 0.389.

These sequences were tested against STRADB in the same assay as above. Conditions: shRNA.
Sequence TTGATGGCTTGTTATAAGCAGG has a sensor-assay potency score (higher = more potent) of -1.06.
In the case of TTCTTCATTGCAGTTTTCCAGA, the sensor-assay potency score (higher = more potent) was -0.72.
Work on TCTGACTTCACATTATACCCAT yielded a sensor-assay potency score (higher = more potent) of 0.302.
TACTCCTGTGAATACAGCCATT was tested, and the sensor-assay potency score (higher = more potent) was -1.43.
